The record followed here is the supplement of paper PMC6805474.

For the assay, the system named is Schistosoma mansoni schistosomula (LE). The experiment in a line: XTT viability relative to DMSO control; higher = more viable (less active). The settings on record: 72 h; 10 µM. The procedure:
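XTT/PMS was then added for a further 24 h (72 h total) and A450 was read. % viability = (sample - heat-killed control)/(DMSO control - heat-killed control) x 100, from duplicate wells in two independent experiments.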
With `CCC(Sc1nc2ccccc2o1)C(=O)Nc1nnc(C)s1` (stereo not given), the XTT viability came out at 82.8%.

Regarding `CCOc1ccc2cc(-c3nn(C(C)(C)C)c(N)c3C(N)=O)cnc2c1`, the XTT viability came to 75.2%.

On to `Cc1cc2ccccc2n1CC(=O)N1CC(C(=O)N2CCCCC2)Oc2ccccc21` (stereo not given), for which the XTT viability was 71.5%.

Turning to `CC(C)n1nc(-c2cc3c(Cl)cccc3[nH]2)c2c(N)ncnc21`, the XTT viability worked out at 54.3%.

`Nc1nc(N)c2c3c(sc2n1)CN(Cc1ccccc1)CC3`: the XTT viability was determined as 131%.

Take `CCOc1ccc2cc(-c3nn(CC4CCN(C)CC4)c4ncnc(N)c34)ccc2c1`: the XTT viability was 44.3%.

As to `Nc1ncnc2c1c(-c1cnc3ccccc3c1)nn2CC1CCNCC1`, the XTT viability was determined as 169%.

For `CS(=O)(=O)c1ccc(C(=O)N(CC2CCCO2)c2nc3ccccc3s2)cc1[N+](=O)[O-]` (stereo not given), the XTT viability is -7.96%.

Consider `O=C(NCc1ccoc1)N1CCN(Cc2ccc3c(c2)OCO3)CC1`, for which the XTT viability came to 76.2%.

For the compound `COc1ccc(N(CCc2cccc(C)n2)C(C)=O)cc1`, the XTT viability came to 114%.

As to `Nc1ncnc2c1ncn2[C@@H]1O[C@H](COS(=O)(=O)NC(=O)c2ccccc2O)[C@@H](O)[C@H]1O`, the XTT viability came to 113%.

With `NS(=O)(=O)c1cccc(-c2ccc3ncc(N4CCOCC4)nc3c2)c1`, the XTT viability is 116%.

On to `Cc1cc(Cl)c(S(=O)(=O)N2CCCC2)cc1OCC(=O)NC1CCCCC1`, for which the XTT viability worked out at 111%.

As to `Cc1ccccc1CN1CCC(O)(c2ccc(Cl)c(C(F)(F)F)c2)CC1`, the XTT viability is 71.1%.

Regarding `O=C(c1ccc(NCCO)cc1)C1C[C@H]1c1ccc(Cl)cc1` (stereo not given in full), the XTT viability amounted to 93.3%.

As to `NC(=O)c1cc(-c2ccsc2)ccc1OCCOc1ccccc1`, the XTT viability worked out at 89.5%.

On to `O=C(C1CCN(c2nnc(-n3cccc3)s2)CC1)N1CCC(Cc2ccccc2)CC1`, for which the XTT viability came to 103%.

Take `CC(=O)NCC1CN(c2ccc(-c3ccc(CNCc4cn[nH]n4)cc3)c(F)c2)C(=O)O1` (stereo not given): the XTT viability came to 108%.

`FC(F)(F)c1nnc2ccc(Cl)nn12`: the XTT viability came out at 84%.

Regarding `CS(=O)(=O)N1CCC(Cn2nc(Cc3cccc4ccccc34)c3c(N)ncnc32)CC1`, the XTT viability amounted to 122%.

For `O=C(c1[nH]nc2c1CCCC2)N1CCN(Cc2ccc3c(c2)OCO3)CC1`, the XTT viability worked out at 89.6%.

Consider `CCOC(=O)NC(=O)c1ccsc1NC(=O)c1nc2ccccc2s1`, for which the XTT viability came to 134%.

Regarding `Cc1nc(-c2ccccn2)nc(N2CCC(Cc3ccccc3)C2)c1Cl` (stereo not given), the XTT viability was -3.46%.

For `CCc1ccc(C(NCc2nc(N)nc(N(C)C)n2)C(C)C)cc1` (stereo not given), the XTT viability was determined as 99.2%.

Turning to `CC(C)(C)OC(=O)N1CCC(Cn2nc(-c3cnc4ccccc4c3)c3c(N)ncnc32)CC1`, the XTT viability worked out at 125%.

As for `Cc1ccc(S(=O)(=O)Nc2ccc(CN3CCN(C(=O)c4cccc(C#N)c4)CC3)cc2)cc1`, the XTT viability stood at 131%.

On to `COc1ccc2nc(C)cc(OCC(=O)NCc3ccccc3)c2c1`, for which the XTT viability was found to be 74.7%.

Take `Cc1ccc(S(=O)(=O)n2cc(-c3ccnc(N)c3)c3cc(Br)cnc32)cc1`: the XTT viability was found to be 4.55%.

Consider `COc1ccc(C2=NN(C3CCCCCC3)C(=O)C2(C)C)cc1OCCCCOc1ccc(-c2nn[nH]n2)cc1`, for which the XTT viability came out at 3.51%.

Turning to `CCCn1nnc(NC(=O)COc2ccc(C3CCCCC3)cc2)n1`, the XTT viability is 89.6%.

For `NC(=O)c1cc(Br)ccc1OCCOc1ccccc1`, the XTT viability came out at 110%.

For the compound `O=C(NCCN1CCCC1)c1cc(NCCCCN2CCC(F)(F)CC2)nc2ccc(Cl)cc12`, the XTT viability turned out to be 86.9%.

For `CN(C(=O)c1cc2c(-c3cncnc3)cccc2[nH]1)c1ccccc1`, the XTT viability amounted to 102%.

`COc1cc(CN2CCC3(C=Cc4ccccc43)CC2)cc2c1OCO2`: the XTT viability was 73.9%.

Consider `COc1ccc(Cl)cc1NC(=O)CN(C)C(=O)c1cnn(-c2ccccc2)n1`, for which the XTT viability worked out at 78.4%.

Consider `O=C(NCCN1CCCC1)c1cc(NCCN2CCOCC2)nc2ccc(Cl)cc12`, for which the XTT viability was found to be 146%.

On to `COc1cc(Br)cc2cc(C(=O)Nc3cccc(C(F)(F)F)c3)c(=O)oc12`, for which the XTT viability was found to be 90.6%.

Turning to `COc1ccc(-c2cc(NC(=O)c3ccc(F)cc3Cl)ccc2OC)cc1`, the XTT viability is 89.7%.

Regarding `CCC(NC(=O)c1ccccc1NC(=O)c1ccc(C)cc1)C(=O)OC` (stereo not given), the XTT viability amounted to 82.9%.

As to `COc1ccc(Cn2cnc3c(-c4ccco4)nc(Cl)nc32)cc1`, the XTT viability came out at 98.6%.
